An excerpt weighted towards active compounds, which were near 1.3% of everything screened.
UGM FP inh: Mtb UDP-galactopyranose mutase inhibition | P9WIQ1 | purified UGM, fluorescence polarization probe displacement | inhibition, % at 10 µM | hit rate 0.06% among 320,000; in the data active means inhibition above about 10%, passing the limit was not always enough
PrP UTR inh: inhibition of PrP 5' UTR reporter expression. cell-based PrP 5' UTR mRNA reporter, plate reader. inhibition, % (no concentration beside the values). hit rate 0.35% among 340,000; in the data active means inhibition above about 52%; further: 0 = median of the neutral control wells
FadD28 binding: M. tuberculosis FadD28 bisubstrate binding inhibition; FadD28 bisubstrate probe binding, fluorescence polarization; inhibition, % at 12.5 µM; hit rate 0.22% among 360,000; AID 588549; in the data active means inhibition above about 8.5%, passing the limit was not always enough
Rv3671c inh: inhibitors of M. tuberculosis serine protease Rv3671c | inhibition, % at 5.96 µM | hit rate 0.048% among 320,000 | AID 2606 | P9WHR9; in the data active means inhibition above about 38%;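 further: extracellular domain of Rv3671c used as enzyme; 0% = enzyme with DMSO and 100% = no enzyme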
BJeLR lethal: kills HRASV12-expressing BJeLR cells; inhibition, % (test concentration not listed); BJeLR (HRASV12) viability, CellTiter-Glo ATP luminescence, 48 h; AID 1554; hit rate 0.17% among 300,000; in the data active means inhibition above about 50%
RecA splice inh: blocks M. tuberculosis RecA intein splicing; inhibition, % (no concentration beside the values); hit rate 0.75% among 290,000; AID 2221; cell-free RecA intein splicing, fluorescence; in the data active means inhibition above about 30%;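 further: 0% = vehicle wells and 100% = reference inhibitor control wells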
GFP chromo cs: counter-screen: blocks GFP chromophore formation. cell-free GFP chromophore formation, fluorescence. hit rate 83% among 2,100. AID 434968. EC50, µM. shares compounds with RecA splice inh; call rule not given here
* hit, by the source's call; x = not tested or not shown.

SMILES	UGM FP inh	PrP UTR inh	FadD28 binding	Rv3671c inh	BJeLR lethal	RecA splice inh	GFP chromo cs
C[C@@H]1CN([C@@H](C)CO)C(=O)CCCn2nncc2CO[C@@H]1CN(C)S(=O)(=O)c1cccc(F)c1	x	x	-1	x	x	x	x
O=C(NCCc1ccc(F)cc1)C1CCC(=O)N(CC2CCCCC2)C1 (configuration not stated)	x	x	-1	x	x	x	x
Cc1cccc(C)c1-n1cccc1/C=C1\SC(=S)N(c2cccc(C(=O)O)c2)C1=O	0	-7	-7	-36	0	33*	11*
O=[N+]([O-])c1cc([N+](=O)[O-])c2oc(-c3ccccc3)c(Br)c2c1O	x	-27	26*	x	15	30*	>38
CC(C)(O)CN(C(=O)c1ccc([N+](=O)[O-])cc1)C1CCCC1	x	-7	-5	x	x	x	x
NC1=NC(=Nc2cccc(S(N)(=O)=O)c2)c2ccccc21	-1	-14	-4	12	6	1	x
COc1cc(C(c2c(C)[nH][nH]c2=O)c2c(C)[nH][nH]c2=O)ccc1OC(C)C	2	-5	0	-6	10	97*	0.45*
COc1ccc(OC)c(NC(=O)C2(C)CCN2Cc2ccsc2)c1 (configuration not stated)	x	x	-1	x	x	x	x
CC(C)(c1ccccc1)c1ccc(OCC2CO2)cc1 (configuration not stated)	-1	-30	-3	1	-10	41*	>38
C[C@@H]1CN([C@H](C)CO)C(=O)CCCn2nncc2CO[C@@H]1CN(C)C(=O)NC1CCCCC1	x	x	1	x	x	x	x
O=[N+]([O-])c1cc(C=Nc2cccc3c(O)cccc23)ccc1Cl	4	x	x	-2	-7	64*	33*
C/C(=C\c1ccc(N)cc1)c1nc2ccccc2[nH]1	-2	-74	-1	0	4	-1	x
Cn1ccnc1Sc1cc(NCCCO)c([N+](=O)[O-])c2nonc12	-1	-25	-3	5	8	67*	14*
O=[N+]([O-])c1ccc(Sc2cccc[n+]2[O-])c2nonc12	x	-19	2	x	30	45*	19*
CC(C)(C)c1csc(Sc2ccc([N+](=O)[O-])cn2)n1	0	-14	-1	3	-6	32*	9.2*
CCOc1cc(/C=C(\C#N)C(=O)Nc2cccc(C(=O)O)c2)cc(Br)c1OC(=O)c1ccc(OC)cc1	0	-4	-9	-83	-4	38*	21*
CNCc1ccccc1Sc1ccc(O)c(O)c1	1	-12	-2	-1	6	88*	3.3*
O=[N+]([O-])c1ccc(S(=O)(=O)c2cccc(C(F)(F)F)c2)nc1	2	-26	-2	6	45	50*	30*
c1ccc(-c2ccc(C3CCCN3)cc2)cc1 (configuration not stated)	0	-13	-2	-1	12	90*	>38
CN(C)CCSc1nnc2[nH]c3ccccc3c2n1	0	-14	-1	3	12	32*	9.4*
Cc1ccc(C)c(OCC(=O)N(Cc2ccccc2)c2c(N)n(Cc3ccccc3)c(=O)[nH]c2=O)c1	x	-9	2	x	x	x	x
CCCCNC(=O)c1c(N)n(Cc2ccc3c(c2)OCO3)c2nc3ccccc3nc12	3	-21	2	-8	-3	68*	>38
CC1(C(=O)Nc2ccc(Cl)c(Cl)c2)CCN1C(=O)CCC1CCCC1 (configuration not stated)	x	x	-6	x	x	x	x
CCOC(=O)Cc1[nH]nc2c1C(c1ccoc1)C(C#N)=C(N)O2 (configuration not stated)	0	-8	3	-3	-12	65*	26*
CCCN1CCC(C)(C(=O)Nc2cccc(OC(C)C)c2)C1 (configuration not stated)	x	x	-1	x	x	x	x
SMILES	UGM FP inh	PrP UTR inh	FadD28 binding	Rv3671c inh	BJeLR lethal	RecA splice inh	GFP chromo cs
Cn1nc(-c2ccc(Cl)cc2)nc2c(=O)n(C)c(=O)nc1-2	5	-27	x	-152	19	94*	0.36*
Cc1ccc(C)c(-c2ccc(=O)n(Cc3ccc(F)cc3Cl)n2)c1	0	-33	-4	1	-1	22	x
CC(C)c1ccc(/C=C(\c2nc3ccccc3[nH]2)S(=O)(=O)c2ccccc2)cc1	-1	-8	-4	-43	7	80*	9.4*
Cc1cccc(C(=O)O[C@@H]2[C@H](Cc3ccccc3)NS(=O)(=O)[C@H]3C[C@@H]4C=C[C@]23O4)c1	-1	-8	-2	0	x	x	x
COc1cc(/C=C2\C(=O)N(c3ccc(S(N)(=O)=O)cc3)N=C2C)ccc1OC(=O)c1ccco1	0	3	1	-118	3	93*	20*
CCNC(=O)C1CCCN(C(=O)c2ccc(-c3ccccc3)cc2)CC1 (configuration not stated)	x	x	-2	x	x	x	x
COC1=C(Nc2ccc(O)cc2)C(=O)c2ccccc2C1=O	1	-84	-1	-32	-1	58*	13*
COc1ccc(-c2nnc(OC)c3ccccc23)cc1	-5	-14	-1	-1	0	1	x
Cn1c(-[n+]2c(-c3ccccc3)cc(-c3ccccc3)cc2-c2ccccc2)nc2c([N+](=O)[O-])cccc21	0	-21	-2	-1	3	33*	30*
O=C(Nc1ccccc1)C1=C(c2ccccc2)S(=O)(=O)CCS1(=O)=O	x	-8	-2	x	12	94*	1.5*
COc1ccccc1N1C(=O)NC(=O)/C(=C/c2ccc([N+](=O)[O-])s2)C1=O	3	x	x	-9	7	13	x
Cc1ccc(NC(=O)c2sc3ncnc(N4CCN(c5ccccn5)CC4)c3c2C)c(C)c1	-2	-20	0	-26	1	73*	>38
CN1CCc2nc(SCC(=O)Nc3ccc(OC(F)(F)F)cc3)c(C#N)c(-c3cccs3)c2C1	0	-59	-3	-3	-11	88*	3.9*
O=C1[C@H](c2ccccc2)[C@@H](c2ccccc2)N1c1ccncc1	x	-3	-1	x	x	x	x
CC1=C(C(=O)OC(C)C)C2(O)C(=O)c3ccccc3C2(O)N1 (configuration not stated)	0	0	-2	-74	1	32*	27*
COc1ccccc1Nc1cc2cc(Br)ccc2c(=O)[nH]1	2	-36	-1	-121	16	47*	7.8*
NC(=O)CC(NC(=O)Cc1cccc2ccccc12)c1ccc(NCc2ccccc2)c([N+](=O)[O-])c1 (configuration not stated)	3	-25	-2	-1	-3	1	x
Cc1cnc(CNc2nc3cc(-c4ccccc4C)sc3c(=O)n2C)cn1	x	x	-16	x	x	x	x

Source: PubChem (several laboratories)
